# In all, about 360,000 compounds went through this assay and about 3,600 (1%) were called active.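 Rule for the calls: active = compounds whose plate-normalised and pattern-corrected inhibition of the luciferase reporter signal at the single screening dose is 50% or more; inactive = the rest.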 The entries come from a sample that favours actives as a whole.
# Test: inhibitors of TROY-driven NF-kB signaling, primary screen, Q293 LMP1-TROYcd cells, NF-kB luciferase, uHTS (AID 1347056)
# Conditions: Q293 LMP1-TROYcd NF-kB luciferase reporter, 4 h; at 10 µM; stronger effect = higher value
row,SMILES,inhibition
1,N/C(=N\OC(=O)CCC1CCCCC1)c1ccccn1,-40.4% (inactive)
2,CC1(c2ccccc2)NC(=O)N(CC(=O)Nc2cc(Cl)ccc2N2CCOCC2)C1=O (stereo not given),-24.9% (inactive)
3,FC(F)(F)Oc1ccccc1C(c1nnnn1C1CCCCC1)N1CCN(C/C=C/c2ccccc2)CC1 (stereo not given),5.81% (inactive)
4,COc1cccc(NC(=O)Nc2ccc(F)cc2)c1,-52.4% (inactive)
5,C/C(CC(=O)Nc1ccc(C)cc1C)=N\NC(=O)C(C)C,7.58% (inactive)
6,O=C1c2ccccc2C2=Nc3ccccc3SC(c3ccccc3F)C12 (stereo not given),63.5% (active)
7,COc1ccc(C(C#N)=C2C=CC(=NO)c3ccccc32)cc1,69.6% (active)
8,Cc1cc(S(=O)(=O)NC2CCCCC2)ccc1OCC(=O)NCc1cccnc1,-5.71% (inactive)
9,NC(=O)[C@H]1CC2(CC(c3cccc(NC(=O)[C@H]4CCC(=O)N4)c3)=NO2)CN1C(=O)c1ccccc1C(=O)c1ccccc1 (stereo not given in full),-0.31% (inactive)
10,CC(C)CCN1CCC(C)(NC(=O)c2ccccc2)C1=O (stereo not given),-0.82% (inactive)
11,CCNc1nc(NC(C)C)nc(N2CC(=O)N(CC(=O)OCC)C2=N)n1,19.4% (inactive)
12,CC1(C(=O)O)CCCN(C(=O)/C=C/c2ccccc2)C1 (stereo not given),-7.33% (inactive)
13,O=[N+]([O-])/C(N=Nc1ccccc1)=N\Nc1ccccc1,-1.58% (inactive)
14,O=C(NCCOc1ccccc1F)Nc1ccc(Br)cc1,-33.8% (inactive)
15,c1ccc(CN2CCC(N=C3NN=C(c4ccc5c(c4)OCCO5)CS3)CC2)cc1,77.6% (active)
16,CC(=O)N1CCN(S(=O)(=O)c2cccc(C(=O)NC3CCC(C)CC3)c2)CC1 (stereo not given),5.64% (inactive)
17,C[C@@H]1CC[C@]2(O[C@@H](CCO)C[C@H](O)[C@H]2O)O1,0.26% (inactive)
18,Clc1cccc(N=C2NN=C(c3ccc4c(c3)OCCO4)CS2)c1,66.2% (active)
19,CCOC(=O)c1ccc(NC(=S)N2CCN(c3ccccn3)CC2)cc1,-15.3% (inactive)
20,CCOC(=O)C1CCCN(C(=O)c2ccc(C)c(F)c2)CC1 (stereo not given),1.56% (inactive)
21,COc1ccc(NC(=O)CSCc2ccc([N+](=O)[O-])cc2)cc1OC,-16.9% (inactive)
22,Cc1ccc2nc(-c3ccc(Br)cc3)cn2c1,71.4% (active)
23,Cc1cccc(OC(=O)c2sc3ncn(C)c(=O)c3c2C)c1,-27.1% (inactive)

row,SMILES,inhibition
1,CC(C)=CCCC1(C)C=Cc2c(ccc3c2[nH]c2cc(O)c(C)cc23)O1 (stereo not given),56.8% (active)
2,C=CCn1c(C)cc(C2=NNC(=NCC)SC2)c1C,88% (active)
3,CCCCCCc1cc2cc(-c3nnc(-c4ccccc4)o3)c(=O)oc2cc1O,61.6% (active)
4,CCN1CCCC1CNC(=O)c1cc2cc(OC)c(OC)cc2[nH]1 (stereo not given),-3.54% (inactive)
5,CN(CC(=O)Nc1ccc(Cl)c(C(F)(F)F)c1)C(=O)CCC(=O)c1ccccc1,29.4% (inactive)
6,C#CCNC(=O)[C@H](Cc1ccc(C(=O)c2ccccc2)cc1)NC(=O)OC(C)(C)C,5.88% (inactive)
7,CCOC(=O)N1CCN(C(=O)c2ccc3c(=O)n(CCc4ccc(OC)c(OC)c4)c(=O)[nH]c3c2)CC1,1.87% (inactive)
8,COc1c(C)cc(C(=O)C2CCCN(S(=O)(=O)c3c(C)noc3C)C2)cc1C (stereo not given),50.3% (active)
9,COC(=O)Cn1c(=NC(=O)c2cc(OC)c(OC)c(OC)c2)sc2cc(OC)ccc21,3.88% (inactive)
10,CN(CCc1ccccn1)C(=O)c1ccc(OC2CCN(Cc3ccccn3)CC2)cc1,50.2% (active)
11,COc1cccc(N2CCN(C(=O)C3CCCN(S(=O)(=O)c4cnc[nH]4)C3)CC2)c1 (stereo not given),-3.43% (inactive)
12,C=CCC[C@@H](Cc1ccc(F)cc1)C(=O)O[C@H](CNC(=O)[C@H](CC=C)CC(=O)N(CCO)Cc1ccccc1)c1ccccc1,46.6% (inactive)
13,CC1(Cc2ccccc2C#N)C(=O)Nc2ccc(-c3ccc4[nH]ccc4c3)cc21 (stereo not given),24.8% (inactive)
14,CN(CC(=O)NCc1ccncc1)S(=O)(=O)c1ccc(Br)cc1,0.22% (inactive)
15,OC[C@@H]1CN(Cc2ccc(F)cc2)C[C@H](n2cnc3c(NC4CCCC4)ncnc32)O1,-11.8% (inactive)
16,CC(=O)Nc1ccc(S(=O)(=O)N2CCC(N(C)CCC(C)C)CC2)cc1,15.7% (inactive)
17,Oc1c(Cl)cc(Cl)c(Cl)c1Cc1c(O)c(Cl)cc(Cl)c1Cl,80.3% (active)
18,Cc1nc(Nc2ccc3c(c2)OCCO3)c2nnn(Cc3ccccc3Cl)c2n1,82.3% (active)
19,Cc1ccccc1-n1nc(C)c2c1N=C1C(Cl)=CC(Cl)=CN1C2c1ccc(C(=O)O)cc1 (stereo not given),1.29% (inactive)
20,CN(Cc1ccc(F)cc1)C(=O)CN1C(=O)c2ccccc2S1(=O)=O,-51.1% (inactive)
21,COc1ccc(C2/C(=C(/O)c3ccccc3)C(=O)C(=O)N2c2ncccn2)cc1OC (stereo not given),-2.92% (inactive)
22,COc1ccc(C)cc1NC(=O)CSc1cccc[n+]1[O-],13% (inactive)
23,Cc1ccnc(NC(=O)CCNS(=O)(=O)c2ccc(C)c(C)c2)c1,29.5% (inactive)

row,SMILES,inhibition
1,COc1ccc(C(=O)NC2CCCc3c2cnn3-c2cccc(C)c2C)c(OC)n1 (stereo not given),55.4% (active)
2,COc1cc2c(cc1OC)CN(C(=O)c1cc(S(=O)(=O)N3CCCCC3)ccc1Cl)CC2,-16.5% (inactive)
3,CN(Cc1cn(Cc2ccc(C(F)(F)F)cc2)nn1)C1CN(Cc2cn(Cc3ccc(C(F)(F)F)cc3)nn2)S(=O)(=O)C1 (stereo not given),14.4% (inactive)
4,CC1(C)N=C(N)NC(Nc2ccc(Cl)cc2)=N1,-5.09% (inactive)
5,COc1ccc(-c2c(C)cc3oc(=O)cc(-c4ccccc4)c3c2C)cc1OC,1.76% (inactive)
6,CCOC(=O)N1CCN(Cc2nc3ccc([N+](=O)[O-])cc3c(=O)n2-c2cccc(OC)c2)CC1,5.96% (inactive)
7,CCNS(=O)(=O)c1ccc(CCC(=O)N2CCN(c3cc(Cl)ccc3C)CC2)cc1,26.1% (inactive)
8,COc1ccc(-n2nnnc2SCC(=O)NCc2cccs2)cc1,-11.6% (inactive)
9,CSc1nc(N(C)NC(=O)c2cccc(C)c2)c2ccccc2n1,25.9% (inactive)
10,CCCCNC(=O)C[C@@H]1C[C@@]2(C(=O)OCC)CCC=C2N(Cc2ccco2)C1=O,1.34% (inactive)
11,CCC1=[N+]([O-])C(C)(/C(C)=N\O)N(O)C1(C)C (stereo not given),-4.1% (inactive)
12,CCN1CCN(C(=O)C2(NC(=O)Nc3cccc(F)c3)CCCCC2)CC1,7.69% (inactive)
13,CC(C)c1cc(C(=O)O)on1,-0.05% (inactive)
14,Cc1ccc(CNCc2ccc3c(c2)OCO3)c(C)c1,-5.84% (inactive)
15,CC1(C)CC(N2CCN(C(c3ccccc3)c3ccccc3)CC2)=CC(=[N+]2CCCCC2)C1,58.6% (active)
16,CC(OC(=O)CNC(=O)c1ccc(Cl)c([N+](=O)[O-])c1)C(=O)NCc1ccco1 (stereo not given),-1.1% (inactive)
17,Cc1c(C)n(Cc2ccc(Cl)cc2)c2ccc(C(=O)NCCCN3CCOCC3)cc12,-9.92% (inactive)
18,CC(C)(C)c1nc2ccccc2c(=O)n1N1C(=O)c2ccccc2C1=O,12.4% (inactive)
19,CCCCCc1c(Cc2ccccc2)ncn1CCc1ccccc1OC,49.9% (inactive)
20,CCOC(=O)N1CCN(CC(=O)c2ccc3c(c2)CCN3)CC1,2.97% (inactive)
21,Cc1csc(NC(=O)CSc2nc(=O)cc(N)n2-c2ccc(F)cc2)n1,-68.1% (inactive)
22,O=C(CN(Cc1ccccc1)C(=O)CCC(=O)Nc1ccccn1)NCCc1ccccc1,-13.3% (inactive)
23,Cc1ccccc1OCC(=O)Nc1nc(C)c(C(=O)N(C)C)s1,-13.4% (inactive)

row,SMILES,inhibition
1,COc1ccc(-c2nc(-c3ccccc3)no2)c(OC)c1,72.5% (active)
2,CN(C(=O)COc1ncnc2c1cnn2-c1ccccc1)C1CCCCC1,11.5% (inactive)
3,OCc1nc(CO)n(Cc2ccccc2)n1,11.6% (inactive)
4,CCCCc1c(-c2ccc(Cl)cc2)ncn1CCc1ccccc1OC,38.5% (inactive)
5,CCN1CCN(C(=O)CCN2C(=O)c3ccccc3C2=O)CC1,13.8% (inactive)
6,[O-][n+]1c2c(nn1-c1ccc(Cl)c(Cl)c1)-c1nonc1CC2,10.8% (inactive)
7,COc1ccc(/C=N/Nc2ncnc3sc4c(c23)CCCC4)cc1O,82.7% (active)
8,COC(=O)c1cc(=O)n(-c2c(Cl)cc(C(F)(F)F)cc2Cl)[nH]1,6.27% (inactive)
9,Cc1ccccc1C(=O)Nc1cccc(-c2nnc(SCC(=O)O)n2C)c1,18.5% (inactive)
10,CN(c1ccc2nc3ccccc3c(=O)n2n1)C1CCCCC1,90.3% (active)
11,Cc1ccccc1NC(=O)C1CCN(C(=O)NC2CCCCC2)CC1,-10.7% (inactive)
12,O=c1cc(O)c(-c2cccc(C(F)(F)F)c2)c(Cl)[nH]1,-14.8% (inactive)
13,Cc1cccc(C(=O)Nc2ccccc2-c2nnn(CC(=O)Nc3ccc4c(c3)OCCO4)n2)c1,6.18% (inactive)
14,Cc1ncc(CO)c(/C=N/NC(=O)c2cccc(S(=O)(=O)N3CCCC3)c2)c1O,32.4% (inactive)
15,N/C(=N\OC(=O)c1ccc([N+](=O)[O-])cc1)c1ccccn1,-41.5% (inactive)
16,Cc1cc(C)c2c(=O)[nH]c(SCC(=O)Nc3ccc(Br)cc3)nc2n1,10.6% (inactive)
17,OC1CCCN(c2ncnc3c2nnn3Cc2c(F)cccc2Cl)C1 (stereo not given),-10.3% (inactive)
18,Cc1cc(N)n(-c2ccc(S(=O)(=O)N3CCCC3)cc2[N+](=O)[O-])n1,1.51% (inactive)
19,Cc1nnc(SCCCCSc2nnc(C)c(=O)[nH]2)[nH]c1=O,-7.01% (inactive)
20,CCCNC(=O)c1cc(C2CCCCN2S(=O)(=O)c2ccc(C#N)cc2)on1 (stereo not given),-10.6% (inactive)
21,Cc1ccc(C(O)c2ncc(-c3ccccc3F)[nH]2)cc1F (stereo not given),-21.9% (inactive)

# Source: PubChem BioAssay AID1347056 (Sanford-Burnham Center for Chemical Genomics, 2019)
